# Laboratory results published in PubChem BioAssay (EPA / NIEHS).
# Activity calls are given as the source filed them. The calls were made as follows: active = hit-call score of the fitted dose curve at least 0.9, where 1 is the maximum; inactive = score below 0.9.
# Legend:
# [1] = read-out: Transforming growth factor beta 1 (TGFb1), TGFB1 (gene 7040); assay: BSK_KF3CT_TGFb1: BioMAP Diversity Plus: KF3CT Assay for Transforming growth factor beta 1 (TGFb1) Biomarker Activity (AID 2283072); conditions: primary human keratinocytes with fibroblasts; actives raise or lower the signal
# Outline: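 KF3CT co-culture (keratinocytes + fibroblasts), 24 h exposure → TGF-b1 ELISA → bidirectional fit, DMSO = baseline. Parallel SRB total-protein staining (0.1% SRB, 10% TCA fixation, 560 nm) for cytotoxicity.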
# [2] = read-out: C-C motif chemokine 2 (Homo sapiens) (UniProt P13500); assay: BSK_KF3CT_MCP1: BioMAP Diversity Plus: KF3CT Assay for Monocyte Chemoattractant Protein 1 (MCP1/CCL2) Biomarker Activity (AID 2283073); conditions: primary human keratinocytes with fibroblasts; actives raise or lower the signal
# Outline: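 ELISA read-out of MCP-1, 24 h post-dose, in primary human skin keratinocytes co-cultured with fibroblasts. Parallel SRB staining monitors cytotoxicity; changes fitted both directions relative to DMSO.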
# [3] = read-out: Matrix Metallopeptidase 9 (MMP9), MMP9 (gene 4318); assay: BSK_KF3CT_MMP9: BioMAP Diversity Plus: KF3CT Assay for Matrix Metallopeptidase 9 (MMP9) Biomarker Activity (AID 2283074); conditions: primary human keratinocytes with fibroblasts; actives raise or lower the signal
# Outline: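 Values come from bidirectional fitting relative to DMSO of MMP-9 levels, which were measured by ELISA. Measurements were taken 24 h after chemical dosing of a keratinocyte and foreskin fibroblast co-culture.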
# [4] = read-out: urokinase plasminogen activator (uPA), PLAU (gene 5328); assay: BSK_KF3CT_uPA: BioMAP Diversity Plus: KF3CT Assay for urokinase plasminogen activator (uPA) Biomarker Activity (AID 2283075); conditions: primary human keratinocytes with fibroblasts; actives raise or lower the signal
# Outline: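 Values derive from bidirectional fitting against DMSO controls. Keratinocyte/foreskin fibroblast co-cultures received chemical; 24 h later uPA was detected by ELISA, with SRB total-protein staining in parallel wells for overt cytotoxicity.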
# CD40, CD40 (gene 958) [5] = assay: BSK_LPS_CD40: BioMAP Diversity Plus: LPS Assay for CD40 Biomarker Activity (AID 2283076); conditions: primary human HUVEC with PBMC; actives raise or lower the signal
# Outline: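 In the LPS system of human endothelial cells with peripheral blood mononuclear cells, CD40 levels were read by ELISA 24 h post-treatment. Signal changes in either direction were fitted against the DMSO baseline, with parallel SRB protein staining.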
# [6] = read-out: E-selectin (Homo sapiens) (UniProt P16581); assay: BSK_LPS_Eselectin: BioMAP Diversity Plus: LPS Assay for Eselectin Biomarker Activity (AID 2283077); conditions: primary human HUVEC with PBMC; actives raise or lower the signal
# Outline: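 E-selectin ELISA on LPS-stimulated endothelial cell/PBMC co-cultures, read 24 h post-treatment; gains and losses fitted against DMSO. Parallel SRB staining (0.1% SRB after 10% TCA fixation, 560 nm) flags overt cytotoxicity.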
# [7] = read-out: Interleukin-8 (IL8), CXCL8 (gene 3576); assay: BSK_LPS_IL8: BioMAP Diversity Plus: LPS Assay for Interleukin-8 (IL8) Biomarker Activity (AID 2283078); conditions: primary human HUVEC with PBMC; actives raise or lower the signal
# Outline: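 ELISA read-out of IL-8 after 24 h chemical treatment of LPS-activated endothelial/PBMC human primary co-cultures. Changes either up or down relative to DMSO; overt cytotoxicity checked by sulforhodamine B staining in parallel wells.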
# [8] = read-out: Monocyte Chemoattractant Protein-1 (MCP1), CCL2 (gene 6347); assay: BSK_LPS_MCP1: BioMAP Diversity Plus: LPS Assay for Monocyte Chemoattractant Protein-1 (MCP1) Biomarker Activity (AID 2283081); conditions: primary human HUVEC with PBMC; actives raise or lower the signal;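 as to AC50: secreted MCP-1 protein quantified by ELISA in culture supernatant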
# Outline: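 Secreted MCP-1 read by ELISA at 24 h post-dosing in an LPS-activated co-culture of endothelial cells with peripheral blood mononuclear cells. Fits run in both directions, DMSO as baseline; parallel SRB staining tracks overt cytotoxicity.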
# [9] = BSK_LPS_PGE2: BioMAP Diversity Plus: LPS Assay for Prostaglandin E2 (PGE2) Biomarker Activity (AID 2283082); conditions: primary human HUVEC with PBMC; actives raise or lower the signal;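 as to AC50: secreted prostaglandin E2 measured by ELISA in LPS-stimulated co-culture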
# Outline: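 Compounds were added to the LPS co-culture of endothelium and PBMC, and PGE2 was measured by ELISA after 24 h. Responses in either direction were fitted with DMSO as baseline.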
# [10] = read-out: Macrophage colony-stimulating factor (MCSF), CSF1 (gene 1435); assay: BSK_LPS_MCSF: BioMAP Diversity Plus: LPS Assay for Macrophage colony-stimulating factor (MCSF) Biomarker Activity (AID 2283083); conditions: primary human HUVEC with PBMC; actives raise or lower the signal
# Outline: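 Bidirectional fitting against DMSO was applied to M-CSF levels read by ELISA at 24 h post-dose. The system pairs human umbilical vein endothelium with peripheral blood mononuclear cells; parallel SRB staining tracked cytotoxicity.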
# [11] = read-out: Tissue Factor, F3 (gene 2152); assay: BSK_LPS_TissueFactor: BioMAP Diversity Plus: LPS Assay for Tissue Factor Biomarker Activity (AID 2283084); conditions: primary human HUVEC with PBMC; actives raise or lower the signal
# Outline: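 Compound was added to an endothelial cell/PBMC co-culture, and after 24 h tissue factor (CD142) was read by ELISA. Gain or loss of signal was fitted against a DMSO baseline, and parallel SRB staining (560 nm) tracked overt cytotoxicity.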
# [12] = read-out: Tumor necrosis factor (Homo sapiens) (UniProt P01375); assay: BSK_LPS_TNFa: BioMAP Diversity Plus: LPS Assay for Tumour Necrosis Factor alpha (TNFa) Biomarker Activity (AID 2283085); conditions: primary human HUVEC with PBMC; actives raise or lower the signal;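 as to AC50: TNFa protein level quantified by ELISA in the co-culture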
# Outline: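 Cells (umbilical vein endothelium plus peripheral blood mononuclear cells) were dosed with chemical, incubated 24 h, then TNFa was quantified by ELISA; values derive from bidirectional fitting with DMSO as baseline.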
# [13] = read-out: Vascular cell adhesion molecule 1 (VCAM1), VCAM1 (gene 7412); assay: BSK_LPS_VCAM1: BioMAP Diversity Plus: LPS Assay for Vascular cell adhesion molecule 1 (VCAM1) Biomarker Activity (AID 2283086); conditions: primary human HUVEC with PBMC; actives raise or lower the signal
# Outline: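 Cells are dosed in an LPS-stimulated endothelial/mononuclear co-culture and, after 24 h, VCAM-1 is quantified by ELISA. Activity in either direction is fitted relative to the DMSO negative control.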
# CD38, CD38 (gene 952) = assay: BSK_SAg_CD38: BioMAP Diversity Plus: SAg Assay for CD38 Biomarker Activity (AID 2283087); conditions: primary human HUVEC with PBMC; actives raise or lower the signal
# Outline: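 CD38 quantified by ELISA (fluorescence) in a superantigen-activated endothelial cell–PBMC co-culture at 24 h post-dose. Activity fitted in both directions relative to DMSO; parallel SRB and Alamar Blue cytotoxicity read-outs.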
# CD40, CD40 (gene 958) [14] = assay: BSK_SAg_CD40: BioMAP Diversity Plus: SAg Assay for CD40 Biomarker Activity (AID 2283088); conditions: primary human HUVEC with PBMC; actives raise or lower the signal
# Outline: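 CD40 is measured by fluorescence ELISA in an endothelial/PBMC primary human co-culture at 24 h post-dose. Fitting is bidirectional, DMSO baseline. Parallel SRB staining (560 nm) flags cytotoxicity.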
# CD69, CD69 (gene 969) = assay: BSK_SAg_CD69: BioMAP Diversity Plus: SAg Assay for CD69 Biomarker Activity (AID 2283089); conditions: primary human HUVEC with PBMC; actives raise or lower the signal;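 as to AC50: cell surface CD69 protein quantified by ELISA with fluorescence detection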
# Outline: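 ELISA, fluorescence read-out: CD69 on human umbilical vein endothelial cell + PBMC co-culture, 24 h post-dosing. Gain or loss of signal fitted bidirectionally against DMSO baseline.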
# [15] = read-out: Monocyte Chemoattractant Protein-1 (MCP1), CCL2 (gene 6347); assay: BSK_SAg_MCP1: BioMAP Diversity Plus: SAg Assay for Monocyte Chemoattractant Protein-1 (MCP1) Biomarker Activity (AID 2283090); conditions: primary human HUVEC with PBMC; actives raise or lower the signal
# Outline: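 Values derive from bidirectional fitting of ELISA-measured MCP1 against DMSO controls. Readings were taken 24 h after dosing human vascular endothelial cells co-cultured with peripheral blood mononuclear cells under superantigen stimulation.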
# [16] = read-out: E-selectin (Homo sapiens) (UniProt P16581); assay: BSK_SAg_Eselectin: BioMAP Diversity Plus: SAg Assay for Eselectin Biomarker Activity (AID 2283091); conditions: primary human HUVEC with PBMC; actives raise or lower the signal
# Outline: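 Cell-surface E-selectin is read by ELISA at 24 h in the SAg co-culture of HUVEC and PBMC. Curves are fitted in both directions relative to DMSO. Parallel SRB total-protein staining tracks overt toxicity.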
# E-selectin (Homo sapiens), sequence (P16581 whole entry, looked up): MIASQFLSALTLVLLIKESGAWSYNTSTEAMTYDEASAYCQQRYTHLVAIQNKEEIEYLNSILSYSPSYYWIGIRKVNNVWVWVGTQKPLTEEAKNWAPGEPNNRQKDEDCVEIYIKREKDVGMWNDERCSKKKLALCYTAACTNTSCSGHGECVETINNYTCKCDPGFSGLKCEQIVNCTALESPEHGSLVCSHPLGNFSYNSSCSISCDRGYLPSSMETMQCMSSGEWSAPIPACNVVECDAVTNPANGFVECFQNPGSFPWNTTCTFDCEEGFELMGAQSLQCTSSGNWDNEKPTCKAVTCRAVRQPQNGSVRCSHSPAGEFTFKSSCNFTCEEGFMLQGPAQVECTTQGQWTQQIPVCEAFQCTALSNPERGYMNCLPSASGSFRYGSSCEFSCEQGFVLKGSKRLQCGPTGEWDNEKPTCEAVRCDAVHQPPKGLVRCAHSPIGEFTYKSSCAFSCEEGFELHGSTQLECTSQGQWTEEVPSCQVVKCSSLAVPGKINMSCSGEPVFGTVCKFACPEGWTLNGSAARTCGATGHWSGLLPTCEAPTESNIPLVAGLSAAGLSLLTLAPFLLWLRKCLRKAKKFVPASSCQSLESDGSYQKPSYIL
# Tumor necrosis factor (Homo sapiens), sequence (P01375 whole entry, looked up): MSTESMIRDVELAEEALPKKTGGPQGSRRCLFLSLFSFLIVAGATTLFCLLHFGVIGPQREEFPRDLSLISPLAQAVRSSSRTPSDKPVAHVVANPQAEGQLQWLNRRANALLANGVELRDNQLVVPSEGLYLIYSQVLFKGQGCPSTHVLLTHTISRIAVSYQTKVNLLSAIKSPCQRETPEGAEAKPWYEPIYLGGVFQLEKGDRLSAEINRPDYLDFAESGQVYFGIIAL
smiles,measurement,setting,value
CCCCCCC(C)OC(=O)COc1nc(F)c(Cl)c(N)c1Cl (stereo not given),AC50,[1],31.3 µM (active)
same,outcome,[2],inactive
same,outcome,[3],inactive
same,AC50,[4],20 µM (active)
same,AC50,"CD40, CD40 (gene 958) [5]",29.9 µM (active)
same,AC50,[6],30.7 µM (active)
same,AC50,[7],36.8 µM (active)
same,AC50,[8],31 µM (active)
same,AC50,[9],20.3 µM (active)
same,AC50,[10],29.8 µM (active)
same,AC50,[11],35.9 µM (active)
same,AC50,[12],34.3 µM (active)
same,AC50,[13],30.8 µM (active)
same,AC50,"CD38, CD38 (gene 952)",30.7 µM (active)
same,AC50,"CD40, CD40 (gene 958) [14]",29.5 µM (active)
same,AC50,"CD69, CD69 (gene 969)",31 µM (active)
same,AC50,[15],29.8 µM (active)
same,AC50,[16],33 µM (active)
C[C@]12C[C@H](O)[C@H]3[C@@H](CCC4=CC(=O)CC[C@@]43C)[C@@H]1CC[C@@H]2C(=O)CO,outcome,[1],inactive
same,outcome,[2],inactive
same,outcome,[3],inactive
same,outcome,[4],inactive
same,outcome,"CD40, CD40 (gene 958) [5]",inactive
same,outcome,[6],inactive
same,outcome,[7],inactive
same,outcome,[8],inactive
same,outcome,[9],inactive
same,outcome,[11],inactive
same,outcome,[12],inactive
same,outcome,[13],inactive
same,outcome,"CD38, CD38 (gene 952)",inactive
same,outcome,"CD40, CD40 (gene 958) [14]",inactive
same,outcome,"CD69, CD69 (gene 969)",inactive
same,outcome,[15],inactive
same,outcome,[16],inactive
C=CCOC(Cn1ccnc1)c1ccc(Cl)cc1Cl (stereo not given),outcome,[1],inactive
same,outcome,[2],inactive
same,outcome,[3],inactive
same,outcome,[4],inactive
same,AC50,"CD40, CD40 (gene 958) [5]",22.2 µM (active)
same,outcome,[6],inactive
same,outcome,[7],inactive
same,outcome,[8],inactive
same,AC50,[9],0.27 µM (active)
same,outcome,[10],inactive
same,outcome,[11],inactive
same,outcome,[12],inactive
same,outcome,[13],inactive
same,outcome,"CD38, CD38 (gene 952)",inactive
same,outcome,"CD40, CD40 (gene 958) [14]",inactive
same,outcome,"CD69, CD69 (gene 969)",inactive
same,outcome,[15],inactive
same,AC50,[16],32.9 µM (active)
CCCCC(CC)CN1C(=O)C2C3C=CC(C3)C2C1=O (stereo not given),outcome,[1],inactive
same,outcome,[2],inactive
same,outcome,[3],inactive
same,outcome,[4],inactive
same,AC50,"CD40, CD40 (gene 958) [5]",11.6 µM (active)
same,outcome,[6],inactive
same,outcome,[7],inactive
same,outcome,[8],inactive
same,outcome,[9],inactive
same,AC50,[10],15.5 µM (active)
same,outcome,[11],inactive
same,AC50,[12],0.237 µM (active)
same,AC50,[13],20 µM (active)
same,AC50,"CD38, CD38 (gene 952)",26.3 µM (active)
same,AC50,"CD69, CD69 (gene 969)",20 µM (active)
same,outcome,[15],inactive
same,outcome,[16],inactive
